Screens deposited in PubChem by Sanford-Burnham Center for Chemical Genomics.
TWEAK Fn14 block = inhibitors of TWEAK-Fn14 interaction signaling; AID 1159606; inhibition, % at 10 µM; TWEAK-stimulated Fn14 reporter cells, luciferase luminescence, 8 h; 2% of 360,000 active; in the data active means inhibition above about 50%
CF NFkB inh = blocks PAF-induced NF-kB reporter in cystic fibrosis cells; AID 588850; inhibition, % at 5 µM; 0.86% of 360,000 active; KKLEB NF-kB-GFP reporter, GFP fluorescence overnight;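 active means at least 50% inhibition at 5 µM, scaled per plate between neutral and stimulator controls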;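 further: PAF is a Pseudomonas aeruginosa culture filtrate used as stimulus; plate controls were PAF-stimulated DMSO wells for no effect and unstimulated DMSO wells for full effect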
HIF-2a block = blocks HIF-2a reporter activity | inhibition, % at 18.8 µM | 786-0 RCC cells HIF-2a reporter, luciferase luminescence, overnight | 0.72% of 360,000 active | AID 624352;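 active means inhibition of the luminescence signal of 40% or more relative to plate controls, in a single-dose primary screen at 18.75 µM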
TROY signal inh = inhibitors of TROY-dependent NF-kB signaling; 0.98% of 360,000 active; Q293 LMP1-TROYcd NF-kB luciferase reporter, 4 h; AID 1347056; inhibition, % at 10 µM;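 active means compounds whose plate-normalised and pattern-corrected inhibition of the luciferase reporter signal at the single screening dose is 50% or more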
Peg3 promoter = reduces Peg3 promoter-driven luciferase expression in HeLa; inhibition, % at 20 µM; 1.7% of 360,000 active; HeLa PEG-Prom luciferase reporter, luminescence, overnight; AID 588405;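 active means inhibition of at least 50% at 20 µM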
KKLEB tox = reduces viability of KKLEB cystic fibrosis airway cells. KKLEB CF airway cells viability, ATPlite luminescence, overnight; hits give low values; cells stimulated with P. aeruginosa culture filtrate. activity change (cytotoxicity), % at 5 µM. 0.36% of 360,000 active;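 active means corrected activity change at or below -50% at 5 µM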
Mdm2 MdmX conf = confirmation of inhibitors of human Mdm2/MdmX interaction, set 2; AID 504601; shares compounds with HIF-2a block; 99% of 740 active; inhibition, % at 8 µM; SaOS-2 split-luciferase Mdm2/MdmX complementation, luminescence;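 active means mean inhibition of the luminescence signal across two replicates at or above 26 percent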
Target sequence (O15151 whole entry, looked up): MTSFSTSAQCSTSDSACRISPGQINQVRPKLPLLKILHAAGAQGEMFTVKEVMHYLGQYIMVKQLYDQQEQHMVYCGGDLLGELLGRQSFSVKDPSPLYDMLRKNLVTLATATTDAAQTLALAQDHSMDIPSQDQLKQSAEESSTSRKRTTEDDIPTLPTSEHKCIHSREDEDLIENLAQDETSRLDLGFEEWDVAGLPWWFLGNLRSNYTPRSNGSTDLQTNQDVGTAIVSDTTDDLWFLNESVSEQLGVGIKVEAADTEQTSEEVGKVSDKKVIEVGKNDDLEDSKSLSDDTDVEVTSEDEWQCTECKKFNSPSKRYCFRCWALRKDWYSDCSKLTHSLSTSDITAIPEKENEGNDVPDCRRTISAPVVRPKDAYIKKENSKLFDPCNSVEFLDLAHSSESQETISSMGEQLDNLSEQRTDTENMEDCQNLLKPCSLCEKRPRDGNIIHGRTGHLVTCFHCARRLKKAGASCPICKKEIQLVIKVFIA
Target sequence (Q00987 whole entry, looked up): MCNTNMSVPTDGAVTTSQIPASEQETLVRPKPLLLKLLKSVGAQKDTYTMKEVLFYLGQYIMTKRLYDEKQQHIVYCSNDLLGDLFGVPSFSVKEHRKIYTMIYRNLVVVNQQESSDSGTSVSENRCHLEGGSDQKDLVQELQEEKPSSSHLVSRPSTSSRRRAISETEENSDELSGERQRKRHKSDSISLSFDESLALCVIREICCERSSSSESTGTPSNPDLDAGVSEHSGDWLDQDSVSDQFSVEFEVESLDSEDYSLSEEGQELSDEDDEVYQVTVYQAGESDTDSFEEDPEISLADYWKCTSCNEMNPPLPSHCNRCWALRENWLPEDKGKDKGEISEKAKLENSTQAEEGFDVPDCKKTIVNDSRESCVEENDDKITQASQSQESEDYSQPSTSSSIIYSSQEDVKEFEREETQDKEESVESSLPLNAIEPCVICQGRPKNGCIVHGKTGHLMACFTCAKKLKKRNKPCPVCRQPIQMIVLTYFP
HIF-2a conf = confirmation of HIF-2a inhibitors; 786-0 RCC cells, HIF-2a luciferase reporter luminescence, overnight; 56% of 1,800 active; inhibition, % at 18.8 µM; shares compounds with HIF-2a block;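 active means mean inhibition across four replicates of at least 40 percent at the single tested concentration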
HIF-1a cs = counter-screen for HIF-2a inhibitors: HIF-1a inhibition in MiaPaCa-2 cells | AID 651589 | MiaPaCa-2 HIF-1a luciferase reporter, desferoxamine, overnight | 72% of 1,800 active | inhibition, % at 18.8 µM | shares compounds with HIF-2a block;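 active means mean inhibition of the reporter signal across four replicates at the single tested dose of 50% or more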
Numbers without * were called inactive; . = no result given. A selection: hits, their analogues and other compounds. The true share with any hit is near 4%.

SMILES	TWEAK Fn14 block	CF NFkB inh	HIF-2a block	TROY signal inh	Peg3 promoter	KKLEB tox	HIF-2a conf	HIF-1a cs	others
CC1CCc2c(sc(NC(=O)CSc3ncn[nH]3)c2C#N)C1 (configuration not stated)	71.6*	3.2	91.1*	44.6	37.7	-4.0	95.3*	90.2*
COc1ccc(-n2c(O)c(C=Nc3ccccc3)c3ccccc3c2=O)cc1OC	-25.1	-11.1	3.5	-4.8	4.5	7.4	.	.
CCCc1nnc(SCC(=O)Nc2nnc(CC)s2)n1CC1CCCO1 (configuration not stated)	-2.4	11.3	13.0	4.4	11.9	-8.1	.	.
Cc1ccc(Nc2c(-c3ccccn3)nc3ccc(C)cn23)cc1	3.2	13.2	-42.4	15.8	11.9	-13.6	.	.	Mdm2 MdmX conf=86.2*
COc1cc(/C=C/C(=O)c2ccc(C)cc2)ccc1OCC#N	86.6*	41.4	85.5*	-9.6	103.2*	-38.5	25.1	102.3*
CC(OC(=O)c1ccc([N+](=O)[O-])s1)C(=O)NC1CCCCC1C (configuration not stated)	14.2	15.3	-4.3	-15.2	4.3	-4.7	.	.
COc1ccc(-n2nc3c(N4CCC(C(=O)NCc5cccc(C)c5)CC4)nnc(C)c3c2C)cc1	-6.2	-23.0	67.2*	11.9	98.8*	-27.6	76.4*	80.1*
COC(=O)C1(NC(=O)CNC(=O)OCc2ccccc2)CCCC1	35.7	5.6	-1.2	-6.0	-0.5	8.7	.	.
Cc1ccc(Cn2cc(CN3CC(N4CCN(CCN(C)C)CC4)CS3(=O)=O)nn2)cc1 (configuration not stated)	12.1	.	18.7	-10.2	.	.	.	.
CN1CCC(NCCC(c2ccc(F)cc2)c2ccc(Cl)cc2)CC1 (configuration not stated)	-51.0	7.5	1.9	-54.0	93.7*	-4.2	.	.	Mdm2 MdmX conf=103.5*
O=[N+]([O-])c1cccc(/C=N/Nc2nc(N3CCOCC3)nc(N3CCOCC3)n2)c1	-8.7	1.9	12.7	-4.7	0.5	-0.7	.	.
CC(C)(C)n1nnnc1C(c1ccc(Cl)cc1)N1CCCc2ccccc21 (configuration not stated)	14.4	19.3	10.7	-4.0	10.1	-20.4	.	.
CC(=O)Nc1ccc(S(=O)(=O)NCc2nc(-c3ccccc3C)no2)cc1	12.0	0.2	5.5	6.5	6.2	-9.5	.	.
O=C(NCCN1CCC(n2c(=O)[nH]c3ccccc32)CC1)c1cccnc1Cl	-1.3	.	-1.4	-4.9	.	.	.	.
COc1ccc(CCCN2CCC(CN3C(=S)NC[C@@H]3Cc3ccccc3)CC2)cc1OC	0.8	-8.7	-7.9	-12.0	-25.1	-5.1	.	.
CCCN1C(=O)/C(=C/c2ccc3c(c2)OCO3)NC1=S	-1.0	1.5	-4.5	34.9	-110.7	-0.9	.	.
Nc1nc(F)nc2c1ncn2[C@@H]1O[C@H](CO)[C@@H](O)[C@H]1O	87.4*	81.4*	56.7*	50.6*	94.6*	-28.5	55.4*	106.6*
O=C(CN1C(=O)NC2(CCCCC2)C1=O)NCCc1ccccc1	-6.4	22.6	-2.2	6.5	-12.8	9.0	.	.
CCN(CC)Cc1c(O)ccc2c(-c3ccccc3)cc(=O)oc12	-6.3	19.7	17.3	-14.0	-0.2	-2.9	.	.
Cc1ccc(NC(=O)c2ccc([N+](=O)[O-])o2)c(C)c1	23.0	15.7	-0.8	10.8	12.6	-0.3	.	.
CC(=O)Nc1ccc(Nc2nc(C)c([N+](=O)[O-])c(N(C)c3ccccc3)n2)cc1	-0.7	0.6	80.6*	42.6	29.4	-6.2	91.8*	93.5*
Cc1nnc(NC(=O)c2nc(S(=O)(=O)Cc3ccccc3C)ncc2Cl)s1	102.3*	98.8*	91.4*	28.1	105.7*	-92.3*	10.4	104.5*	Mdm2 MdmX conf=103.0*
Cc1ccc(C(=O)Cn2c(C(=O)/C=C/c3ccccc3)nc3ccccc32)cc1	17.6	10.4	48.0*	-4.0	43.5	-15.8	-3.6	59.6*
Cc1ccc(C2CC(c3cccs3)=NN2C(=O)CCl)cc1 (configuration not stated)	65.3*	77.0*	-127.1	-46.0	27.7	-60.6*	.	.	Mdm2 MdmX conf=102.5*
CC(=O)c1ccc(NC(=O)c2noc3c2CCC3)cc1	94.5*	-38.4	49.0*	54.0*	28.1	30.4	72.4*	60.5*
SMILES	TWEAK Fn14 block	CF NFkB inh	HIF-2a block	TROY signal inh	Peg3 promoter	KKLEB tox	HIF-2a conf	HIF-1a cs	others
COc1ccc(C(=O)NC2CCCc3ccccc32)c(OC)c1OC (configuration not stated)	-11.8	-5.5	6.3	-25.1	9.7	-7.4	.	.
CCCNC(=O)C1(C)CCCN(Cc2ccccc2N(C)C)C1 (configuration not stated)	-8.5	-3.1	13.1	9.6	-9.8	6.4	.	.
Nc1nc2ccccc2n1/N=C/c1ccc2c(c1)OCO2	-19.2	-7.1	-384.0	-60.0	-237.2	-2.4	.	.
Cc1ccc(N2Cc3ccccc3C2=S)cc1	-19.2	-6.8	84.1*	-25.0	-269.5	-3.9	-218.4	-74.0
COc1cc2c(cc1OC)C(c1cc(Br)ccc1F)N(C(=O)CCl)CC2 (configuration not stated)	28.9	105.3*	89.7*	-13.1	101.8*	-68.4*	97.3*	103.2*	Mdm2 MdmX conf=103.2*
Cc1cccc(C)c1NC(=O)C(c1ccccc1)N1CCN(c2ccc(C(F)(F)F)cn2)CC1 (configuration not stated)	22.6	13.9	2.8	15.5	9.6	-15.6	.	.
CCOC(=O)c1ccc(NC(=O)COc2ccc(CNCCO)cc2OCC)cc1	39.6	11.0	-2.5	15.7	-6.8	-10.9	.	.
O=C(CCl)Nc1cc2[nH]c(=O)[nH]c2cc1Br	-15.4	-22.3	-5.5	9.2	87.5*	-19.9	.	.	Mdm2 MdmX conf=103.5*
CCN(CC)C(=O)c1cccc(-c2csc(C(C)(O)c3ccc(F)c(F)c3)n2)c1 (configuration not stated)	25.7	-35.7	12.0	23.7	28.4	8.2	.	.
COc1ccc(OC)c(/C=C/C(=O)c2ccc3c(c2)OCCO3)c1	16.3	-0.7	-71.9	-36.0	-48.7	-33.2	.	.
COc1cc(OC)cc(-c2cc3nc(C)c(CCC(=O)O)c(C)n3n2)c1	90.3*	1.0	81.6*	58.5*	31.9	-6.9	89.7*	85.7*
COc1cc(/C=C/C(=O)c2ccc3c(c2)OCO3)cc(OC)c1OC	29.8	35.2	43.7*	-2.7	1.8	-9.9	35.8	103.1*
O=C(NCc1ccc(F)cc1)OC1CC2CC1[C@H]1CCCCN1C2=O (some centres not stated)	6.9	.	4.3	-5.0	.	.	.	.
